Source: PubChem BioAssay
UCHL1 inh: human UCHL1 deubiquitinase inhibition; P09936; purified UCHL1, Ub-rhodamine cleavage fluorescence; inhibition, % at 20 µM; 0.2% of 47,000 active; AID 1645859
OTUD3 block: inhibitors of human OTUD3 deubiquitinase | purified OTUD3, Ub-rhodamine fluorescence, 2 h | inhibition, % at 25 µM | 0.7% of 47,000 active | AID 1645858
* hit, by the source's call. Only a selection was taken, and hits are over-represented in it overall. Rule as the data show it: active = inhibition above about 30%; inactive = the rest.

SMILES | UCHL1 inh | OTUD3 block
C=C1[C@H]2C[C@]3(C4CC5[C@@]6(C)CC[C@H](O)[C@]5(C3CC2=O)C4[N+]([O-])(CC)C6)[C@@H]1O (some centres not stated) | 0 | 3
CC(C)=CCOC(C)(C)[C@H]1OC2CC[C@@]3(C)C(CCC4Cc5c([nH]c6ccccc56)[C@@]43C)C23OC3[C@@H]1O (some centres not stated) | 7 | 61*
CC(C)=CCCC1(C)C=Cc2c(O)c3c(c(CC=C(C)C)c2O1)OC12C(=CC4CC1C(C)(C)OC2(C/C=C(/C)C(=O)O)C4=O)C3=O (configuration not stated) | 15 | 69*
O=C(COc1ccc([N+](=O)[O-])cc1)N1CCN(CCc2ccncc2)CC1 | -1 | 0
N#Cc1ccc(NC(=O)CS(=O)(=O)Cc2ccccc2)cc1Cl | 5 | 0
Cc1nc(-c2ccccc2)nc2c1CC(=O)N2CCN1CCOCC1 | -20 | -104
Fc1ccc(CN2CCC23CCN(Cc2cccnc2)C3)cc1 (configuration not stated) | 0 | 6
O=C1c2c(O)c(Cl)cc3c2[C@@]2(Oc4cc(Cl)c(O)c5c4[C@]3(O2)[C@@H]2O[C@@H]2C5=O)[C@@H]2O[C@H]12 | 92* | 84*
C/C1=C\C(=O)N(O)CCCC(N)C(=O)OCC/C(C)=C/C(=O)N(O)CCCC(N)C(=O)OCC/C(C)=C/C(=O)N(O)CCCC(N)C(=O)OCC1 (configuration not stated) | -54 | -94
